Screening data as filed in PubChem.
Most compounds without a hit are left out; they make up all but 1.2% or so of the library.
Luc counter: Counterscreen for Luciferase (Kinase-Glo TM) Inhibition; Luciferin 4-monooxygenase (Photuris pensylvanica), Q27757; Kinase-Glo luciferase, ATP luminescence, 8 min; Potency, µM (series often up to 38.3 µM), hits mostly inhibitors; actives 0.28% (n = 200,000); active = well fitted inhibition curve with a large enough effect; inconclusive = small, poorly fitted or top-dose-only effect; also: nearly all actives have a fitted effect of over 60% in size
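Inhibition of Kinase-Glo luciferase light generation was assessed at 10 uM ATP in pH 7.2 imidazole buffer, with luminescence measured after eight minutes at ambient temperature.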
KCNH2 3.1 block: qHTS for Inhibitors of KCHN2 3.1: Mutant qHTS; Potassium voltage-gated channel subfamily H member 2, brain isoform KCNH2 3.1 (human); U2OS KCNH2 3.1, thallium flux FluxOr; active compounds read low; activity change, % (tested at about 1.8 µM); actives 0.95% (n = 340,000);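 active = maximum activity change below -70%; inconclusive = maximum activity change from -70% to -50%; inactive = maximum activity change above -50%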;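 also: thallium influx rate constant from kinetic fluorescence after stimulation buffer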
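Kinetic fluorescence (2 min after stimulation buffer) measures Tl+ influx through KCNH2 3.1 expressed by viral transduction in U2OS cells; the rate constant is normalized against DMSO controls serving as positive and negative references.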
KCNH2 WT inh: qHTS for Inhibitors of KCHN2 3.1: Wildtype qHTS | Voltage-gated inwardly rectifying potassium channel KCNH2 (Homo sapiens), Q12809 | U2OS, BacMam KCNH2, thallium flux FluxOr; active compounds read low | actives 0.37% (n = 340,000) | activity change, % at 1.84 µM;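 active = maximum activity change below -70%; inconclusive = maximum activity change between -70% and -50%; inactive = maximum activity change above -50%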
Target sequence (Q12809 whole entry, looked up): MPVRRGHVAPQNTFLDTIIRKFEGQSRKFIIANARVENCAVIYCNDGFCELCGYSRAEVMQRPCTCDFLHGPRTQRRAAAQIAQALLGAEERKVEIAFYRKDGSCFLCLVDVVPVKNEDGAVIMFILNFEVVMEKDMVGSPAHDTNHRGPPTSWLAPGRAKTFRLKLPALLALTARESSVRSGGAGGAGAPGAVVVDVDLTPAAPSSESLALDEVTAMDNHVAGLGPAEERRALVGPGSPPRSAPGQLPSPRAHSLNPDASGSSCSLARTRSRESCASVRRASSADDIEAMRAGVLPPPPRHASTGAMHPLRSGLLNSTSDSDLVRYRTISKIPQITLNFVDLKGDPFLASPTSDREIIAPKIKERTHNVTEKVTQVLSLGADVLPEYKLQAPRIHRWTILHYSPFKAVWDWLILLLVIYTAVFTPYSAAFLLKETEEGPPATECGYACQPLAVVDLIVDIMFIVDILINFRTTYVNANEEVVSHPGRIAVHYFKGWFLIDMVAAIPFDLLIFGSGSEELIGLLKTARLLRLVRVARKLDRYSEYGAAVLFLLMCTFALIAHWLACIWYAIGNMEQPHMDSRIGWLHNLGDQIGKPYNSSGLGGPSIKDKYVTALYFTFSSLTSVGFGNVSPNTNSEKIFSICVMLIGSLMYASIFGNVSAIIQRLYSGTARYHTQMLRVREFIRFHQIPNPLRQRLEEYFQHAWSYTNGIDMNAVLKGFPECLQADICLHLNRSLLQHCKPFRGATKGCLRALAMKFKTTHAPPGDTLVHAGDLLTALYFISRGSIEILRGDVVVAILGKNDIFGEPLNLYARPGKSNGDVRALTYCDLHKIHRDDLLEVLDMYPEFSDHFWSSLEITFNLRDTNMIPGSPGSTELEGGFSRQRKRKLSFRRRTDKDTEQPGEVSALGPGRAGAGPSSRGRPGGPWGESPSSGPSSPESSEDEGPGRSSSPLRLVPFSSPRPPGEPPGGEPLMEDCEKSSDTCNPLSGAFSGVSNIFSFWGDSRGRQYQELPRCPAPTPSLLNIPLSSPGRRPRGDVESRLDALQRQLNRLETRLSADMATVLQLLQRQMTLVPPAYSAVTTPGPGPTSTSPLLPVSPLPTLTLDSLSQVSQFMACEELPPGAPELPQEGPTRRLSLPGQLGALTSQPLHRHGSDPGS
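U2OS cells were transduced with wild-type KCNH2 virus (2.03 x 10^8 / mL) for 4 h at room temperature, then cultured overnight at 37 C. Thallium flux was read with FluxOr dye. Rate constants were normalized to DMSO controls.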
Numbers stand for hits; . = inactive; ? = inconclusive; / = not tested or not shown; [ ] = another dose, or the depositor's remark.

SMILES	Luc counter	KCNH2 3.1 block	KCNH2 WT inh
CCCNC(=O)CN1C(=O)c2ccccc2Sc2ncccc21	/	.	.
COc1cc(OC)cc(-c2nnc(NC(=O)CCS(=O)(=O)c3ccc(F)cc3)o2)c1	/	-75	.
COc1ccccc1C(=O)NCC(=O)N1CCN(C/C=C/c2ccccc2)CC1	/	.	.
O=C(O)C1=C[C@@H](c2ccc(C(F)(F)F)cc2)C[C@@H](OCCCCO)O1	/	.	.
CCc1ccccc1NC(=O)CNC(=O)CNC(=O)c1cccs1	/	.	.
COc1ccc(CNc2oc(COc3ccccc3)nc2C#N)cc1	.	-78.3	.
CCOC(=O)C(/C(C)=N/NC(=O)c1ccccc1[N+](=O)[O-])C(C)C (configuration not stated)	/	-83	.
O=C(Oc1ccc(N(Cc2cccs2)C2=NS(=O)(=O)c3ccccc32)cc1)c1ccccc1	.	.	.
CN(C)C(=O)C1CCN(Cc2c[nH]c3ccccc23)CC1	.[7.66 µM]	/	/
COc1ccc(C(=O)CCN2CCN(c3ccccc3OC)CC2)cc1	.	.	.
COc1cc(OC)cc(-c2nnc(NC(=O)CCS(=O)(=O)c3ccccc3)o2)c1	/	.	.
CN1CCN(CCOC2Cc3ccccc3Sc3ccc(Cl)cc32)CC1 (configuration not stated)	.	-91.2	?
COc1ccc(OC)c(NC(=O)c2cc(OC(C)=O)cc(C(=O)Nc3cc(OC)ccc3OC)c2)c1	/	.	.
OCCC1CN(CC(c2ccccc2)c2ccccc2)CCN1C1CCCC1 (configuration not stated)	.	-75.3	.
COC(=O)c1ccc(NC(=O)c2ccccc2C(=O)Nc2ccc(C(=O)OC)cc2)cc1	/	.	.
COC(C[C@@H](O)C[C@@H](O)[C@@H](C)OCc1ccccc1)OC	/	-222	.
CC1CCCC(NC(=O)c2ccc(COc3ccccc3)o2)C1C (configuration not stated)	/	.	.
N#Cc1ccccc1/C=N/Nc1nc(-c2ccccc2)c2cc(Br)ccc2n1	.	.	.
COc1cc(/C=N/N=C(\N)c2nonc2N)cc(OC)c1O	/	.	.
CCN(CC)S(=O)(=O)c1cccc(C(=O)NCC2(N3CCOCC3)CCCCC2)c1	/	.	.
NS(=O)(=O)c1ccc(N2CCN(CCOc3ccc(Cl)cc3)CC2)nc1	/	-94.7	.
CN(Cc1ccccc1)C(=O)C1CCN(S(=O)(=O)c2cccc3nsnc23)CC1	/	.	.
CCOc1ccc2nc(Cl)c(C3CC(c4ccco4)=NN3S(=O)(=O)c3ccccc3)cc2c1 (configuration not stated)	.	-71	.
Nn1c(COc2cccc(Br)c2)nnc1SCC(=O)NCC1CCCO1 (configuration not stated)	/	.	.
COc1ccc(NC(=O)Nc2cccc3c2O[C@@H](CN(C)CC2CCCCC2)[C@@H](C)CN([C@H](C)CO)C3=O)cc1	/	.	.
SMILES	Luc counter	KCNH2 3.1 block	KCNH2 WT inh
CC(C)C[C@@H](CC(=O)N[C@H](CC(=O)N[C@@H]1CCNC[C@H]1C(=O)N[C@H](CC(=O)N[C@@H](CCC(=O)O)CC(=O)O)CC(C)C)C(C)C)NC(=O)[C@@H]1CCCC[C@H]1N	.	/	/
N#Cc1nc(COc2ccc(Br)cc2)oc1N1CCN(Cc2ccccc2)CC1	.	.	.
O=C(N/N=C/c1c(Cl)cccc1Cl)c1n[nH]c2c1CCCC2	8.91µM	.	.
CCCN1C(=O)/C(=C/c2ccc(N3CCCC3)c(C)c2)NC1=S	.	?	.
COc1cccc(-c2nc(CS(=O)(=O)CC(=O)N3CCOCC3)c(C)o2)c1	/	.	.
Cc1ccc(/C=C/c2nc3ccccc3[nH]2)o1	12.6µM	.	.
CCCOP(=O)(c1ccc(N(C)C)cc1)C(Nc1ccccc1)c1ccc(N(C)C)cc1 (configuration not stated)	.	.	.
CSc1ccc(CN(C)CC(=O)Nc2ccccc2C(=O)NC2CC2)cc1	/	.	.
Clc1cccc(Cl)c1C1Nc2cccc3cccc(c23)N1	/	-96.6	.
CCOCCCN(CCC#N)S(=O)(=O)c1ccc(S(=O)(=O)N2CCCC2)cc1	.	.	-82
[O-][n+]1nc2ccccc2c2ccccc21	/	.	.
CCC1(CC)SCCNC1=O	/	.	-281.9
CCN1C(=O)Cc2cc(S(=O)(=O)NCCc3ccccc3)ccc21	/	.	.
O=[N+]([O-])c1cccc(/C=N/Nc2nccnc2Cl)c1	10µM	.	.
CCOC(=O)CNC(=O)c1cnc(Nc2ccccc2OC)c2ccccc12	/	.	.
O=C(Nc1nnc(SCC(=O)N2CCCCC2)s1)c1ccc(F)cc1F	/	.	-152.4
c1ccc(Oc2ccc(-c3ccnc4nc(N5CCOCC5)nn34)cc2)cc1	.	-118	.
COc1ccc(-c2nc(Cn3c(SCc4cccc(F)c4)nc4ccncc43)c(C)o2)cc1OC	.	-107	.
CCOC(=O)CN1C(=O)N[C@@H](c2ccccc2)[C@H](C(C)=O)[C@H]1C	.[7.66 µM]	-82	.
CCC1CN(C(=O)N2CCC(C(=O)NCc3cc(OC)c(OC)c(OC)c3)CC2)c2ccccc2O1 (configuration not stated)	/	.	.
Cc1ccc(N(C(=O)CCC(=O)Nc2cc(C)on2)C(C(=O)NC2CCCC2)c2cccs2)cc1 (configuration not stated)	.	.	.
COc1ccc(CNCCC(c2ccc(OC)cc2)c2ccccc2OC)cc1 (configuration not stated)	/	-72.3	.
COC(=O)[C@@H]1CCCN1C(=O)c1ccc(OC2CCN(Cc3ccccn3)CC2)cc1	/	.	.
COc1ccc(C(=O)/C=C/Nc2ccc([N+](=O)[O-])cc2)cc1	.	.	.
O=C(Nc1ccccc1N1CCN(C(=O)c2ccc(Cl)cc2)CC1)c1ccc([N+](=O)[O-])o1	/	-92.7	-94.2
SMILES	Luc counter	KCNH2 3.1 block	KCNH2 WT inh
CCCN(CCC)C(=O)c1cn(C)c2ccc(S(=O)(=O)N3CCCC3)cc2c1=O	/	.	.
COc1cc2nc3n(c(=O)c2cc1OC)-c1ncccc1C(=O)NC3Cc1ccccc1 (configuration not stated)	/	.	.
N/C(=N\OC(=O)c1ccc(Cl)c(Cl)c1)c1ccccn1	.	.	.
O=C(Nc1ccc(Cl)cc1)Nc1ccccc1C(=O)O	13µM	.	.
O=C(CN1CCOCC1)Nc1ccc(Br)cc1	/	.	.
COc1ccc(-c2nc3c(c(=O)[nH]c(=O)n3Cc3ccccc3)n2CCO)cc1	/	.	.
c1ccc2c(C3=NNC(=NC4CC4)SC3)c[nH]c2c1	.	.	.
Cc1cn([C@H]2C[C@H](O)[C@@H](CCC(=O)NCc3ccco3)O2)c(=O)[nH]c1=O	/	.	.
CC#CCN(Cc1ccco1)C(=O)C1CCC(=O)N(CCc2cccc(F)c2)C1 (configuration not stated)	/	.	.
CC[C@H]1C=C[C@@H](C(C(=O)OC)C(=O)OC)CN1C(C)=O	/	.	.
